# Paper PMC7862700, “An all-to-all approach to the identification of sequence-specific readers for epigenetic DNA modifications on cytosine”
# Key:
# Assay in all cases: DAPPL (digital affinity profiling via proximity ligation, sequencing); 10 mM Tris-HCl pH 7.5, 50 mM NaCl, 1 mM DTT, 4% glycerol, room temperature, 30 min; GST-TFs on glutathione beads, 16-mer random dsDNA library, 0.1% formaldehyde crosslink after washing; high values mean tight binding
# Conditions in all cases: protein: recombinant; tags: N-terminal GST; dsDNA, one strand shown
# [1] = target: SPI1 (Homo sapiens, UniProt P17947 1-270)
# How it was run: (§1)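 Sequencing on an Illumina NextSeq500 followed washing, crosslinking with 0.1% formaldehyde, proximity ligation (BsaI/T4 ligase, 1 h, 37 °C) and PCR amplification of pools that had been incubated for 30 min at room temperature with 200 nmole of a random double-stranded 16-mer DNA library in Tris/NaCl/DTT/glycerol buffer. Each pool held DNA-barcoded human transcription factors, expressed in yeast as GST fusions and captured on glutathione beads, plus a tag-only sample. Binding signal is a hexamer's read frequency for a factor divided by its frequency in the tag-only sample.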
# [2] = target: T1, ELK3 (Homo sapiens, UniProt P41970 1-407)
# T1 sequence: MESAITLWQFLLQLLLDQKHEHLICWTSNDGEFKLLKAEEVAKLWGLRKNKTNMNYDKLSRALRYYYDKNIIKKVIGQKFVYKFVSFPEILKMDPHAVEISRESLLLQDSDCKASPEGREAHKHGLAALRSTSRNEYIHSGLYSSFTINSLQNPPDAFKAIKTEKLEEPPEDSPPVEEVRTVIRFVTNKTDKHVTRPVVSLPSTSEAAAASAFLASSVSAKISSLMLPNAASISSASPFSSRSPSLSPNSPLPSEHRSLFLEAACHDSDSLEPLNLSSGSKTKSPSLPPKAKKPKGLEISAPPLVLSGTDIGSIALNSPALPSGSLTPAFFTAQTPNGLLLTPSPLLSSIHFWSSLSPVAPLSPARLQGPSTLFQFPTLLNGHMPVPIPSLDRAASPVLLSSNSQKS
# How it was run: as §1
# [3] = target: T2, SPIC (Homo sapiens, UniProt Q8N5J4 1-248)
# T2 sequence: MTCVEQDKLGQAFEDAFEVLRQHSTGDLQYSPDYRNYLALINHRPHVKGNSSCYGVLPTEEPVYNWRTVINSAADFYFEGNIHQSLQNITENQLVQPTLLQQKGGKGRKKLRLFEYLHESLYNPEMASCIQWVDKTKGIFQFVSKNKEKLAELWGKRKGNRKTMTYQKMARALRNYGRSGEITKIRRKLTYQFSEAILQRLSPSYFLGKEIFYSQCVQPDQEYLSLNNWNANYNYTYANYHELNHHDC
# How it was run: as §1
# [4] = target: T3, ELF3 (Homo sapiens, UniProt P78545 1-371)
# T3 sequence: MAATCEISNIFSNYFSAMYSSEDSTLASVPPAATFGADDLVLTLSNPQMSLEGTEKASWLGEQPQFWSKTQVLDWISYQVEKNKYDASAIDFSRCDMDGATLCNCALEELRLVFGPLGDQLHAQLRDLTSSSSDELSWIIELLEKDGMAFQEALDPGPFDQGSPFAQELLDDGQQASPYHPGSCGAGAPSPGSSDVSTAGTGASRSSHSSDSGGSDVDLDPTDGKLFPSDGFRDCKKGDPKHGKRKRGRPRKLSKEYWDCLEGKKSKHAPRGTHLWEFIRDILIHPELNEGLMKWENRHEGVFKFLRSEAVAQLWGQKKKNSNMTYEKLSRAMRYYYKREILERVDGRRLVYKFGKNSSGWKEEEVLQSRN
# How it was run: as §1
# [5] = target: T4, ELK1 (Homo sapiens, UniProt P19419 1-428)
# T4 sequence: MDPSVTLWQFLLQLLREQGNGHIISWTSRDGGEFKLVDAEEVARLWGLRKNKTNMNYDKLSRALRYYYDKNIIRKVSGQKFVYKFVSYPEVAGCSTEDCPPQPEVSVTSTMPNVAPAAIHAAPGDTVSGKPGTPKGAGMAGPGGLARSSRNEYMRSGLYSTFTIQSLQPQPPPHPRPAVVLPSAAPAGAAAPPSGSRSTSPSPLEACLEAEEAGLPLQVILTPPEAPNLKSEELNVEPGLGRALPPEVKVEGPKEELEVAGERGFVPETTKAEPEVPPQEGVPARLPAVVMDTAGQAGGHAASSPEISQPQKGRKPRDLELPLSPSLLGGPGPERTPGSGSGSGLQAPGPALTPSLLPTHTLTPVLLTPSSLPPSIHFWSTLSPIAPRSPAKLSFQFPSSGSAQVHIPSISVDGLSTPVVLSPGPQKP
# How it was run: as §1
# [6] = target: ELF1 (Homo sapiens, UniProt P32519 1-619)
# How it was run: as §1
# [7] = target: T5, FEV (Homo sapiens, UniProt Q99581 1-238)
# T5 sequence: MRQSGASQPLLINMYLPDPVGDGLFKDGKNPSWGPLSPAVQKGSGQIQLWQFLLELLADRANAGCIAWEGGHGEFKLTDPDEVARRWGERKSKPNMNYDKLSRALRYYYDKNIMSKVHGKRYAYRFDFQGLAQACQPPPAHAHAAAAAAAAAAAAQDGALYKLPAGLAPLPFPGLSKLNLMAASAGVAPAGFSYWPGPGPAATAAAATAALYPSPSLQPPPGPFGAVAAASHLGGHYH
# How it was run: as §1
# [8] = target: T6, ETV3L (Homo sapiens, UniProt Q6ZN32 1-361)
# T6 sequence: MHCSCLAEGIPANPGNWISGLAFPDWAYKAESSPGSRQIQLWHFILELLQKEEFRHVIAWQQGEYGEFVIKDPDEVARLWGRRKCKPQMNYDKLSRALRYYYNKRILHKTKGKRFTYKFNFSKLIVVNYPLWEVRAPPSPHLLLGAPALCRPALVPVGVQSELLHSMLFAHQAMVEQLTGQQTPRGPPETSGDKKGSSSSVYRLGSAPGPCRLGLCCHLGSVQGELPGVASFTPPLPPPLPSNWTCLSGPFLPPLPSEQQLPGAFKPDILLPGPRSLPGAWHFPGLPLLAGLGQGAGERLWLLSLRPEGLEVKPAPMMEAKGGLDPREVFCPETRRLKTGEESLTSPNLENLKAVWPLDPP
# How it was run: as §1
# [9] = target: T7, ETV3 (Homo sapiens, UniProt P41162-2 1-143)
# T7 sequence: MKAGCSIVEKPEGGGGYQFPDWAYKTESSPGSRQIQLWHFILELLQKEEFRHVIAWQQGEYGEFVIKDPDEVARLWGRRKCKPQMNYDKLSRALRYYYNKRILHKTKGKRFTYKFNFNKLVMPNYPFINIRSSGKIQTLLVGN
# How it was run: as §1
# [10] = target: ETV6 (Homo sapiens, UniProt P41212 1-452)
# How it was run: as §1
# [11] = target: CRX (Homo sapiens, UniProt O43186 1-299)
# How it was run: as §1
# [12] = target: T8, GABPA (Homo sapiens, UniProt Q06546 1-454)
# T8 sequence: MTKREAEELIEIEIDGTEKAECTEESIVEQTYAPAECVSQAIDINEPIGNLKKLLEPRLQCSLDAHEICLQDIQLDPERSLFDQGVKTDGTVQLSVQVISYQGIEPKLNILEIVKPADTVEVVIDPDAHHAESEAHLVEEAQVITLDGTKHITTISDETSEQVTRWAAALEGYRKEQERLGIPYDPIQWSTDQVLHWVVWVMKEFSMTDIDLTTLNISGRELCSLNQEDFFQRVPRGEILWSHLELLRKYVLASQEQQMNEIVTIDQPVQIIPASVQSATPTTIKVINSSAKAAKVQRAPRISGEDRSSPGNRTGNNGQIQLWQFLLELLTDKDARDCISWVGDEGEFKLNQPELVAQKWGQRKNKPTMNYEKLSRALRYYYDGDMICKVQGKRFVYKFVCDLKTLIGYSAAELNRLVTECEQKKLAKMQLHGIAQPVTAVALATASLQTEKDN
# How it was run: as §1
# [13] = target: T9, ELK4 (Homo sapiens, UniProt P28324-2 1-405)
# T9 sequence: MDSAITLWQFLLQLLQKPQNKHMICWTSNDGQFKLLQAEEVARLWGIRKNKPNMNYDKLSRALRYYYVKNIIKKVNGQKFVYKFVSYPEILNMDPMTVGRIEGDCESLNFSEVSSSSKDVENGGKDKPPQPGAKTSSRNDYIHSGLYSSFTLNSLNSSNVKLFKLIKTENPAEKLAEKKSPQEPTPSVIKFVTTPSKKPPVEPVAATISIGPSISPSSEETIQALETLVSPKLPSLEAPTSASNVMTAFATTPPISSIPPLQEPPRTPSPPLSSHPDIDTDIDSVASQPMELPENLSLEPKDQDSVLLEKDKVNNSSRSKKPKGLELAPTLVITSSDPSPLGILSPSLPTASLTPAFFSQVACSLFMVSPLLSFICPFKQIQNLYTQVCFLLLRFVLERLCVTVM
# How it was run: as §1
# [14] = target: T10, ERF (Homo sapiens, UniProt P50548 1-548)
# T10 sequence: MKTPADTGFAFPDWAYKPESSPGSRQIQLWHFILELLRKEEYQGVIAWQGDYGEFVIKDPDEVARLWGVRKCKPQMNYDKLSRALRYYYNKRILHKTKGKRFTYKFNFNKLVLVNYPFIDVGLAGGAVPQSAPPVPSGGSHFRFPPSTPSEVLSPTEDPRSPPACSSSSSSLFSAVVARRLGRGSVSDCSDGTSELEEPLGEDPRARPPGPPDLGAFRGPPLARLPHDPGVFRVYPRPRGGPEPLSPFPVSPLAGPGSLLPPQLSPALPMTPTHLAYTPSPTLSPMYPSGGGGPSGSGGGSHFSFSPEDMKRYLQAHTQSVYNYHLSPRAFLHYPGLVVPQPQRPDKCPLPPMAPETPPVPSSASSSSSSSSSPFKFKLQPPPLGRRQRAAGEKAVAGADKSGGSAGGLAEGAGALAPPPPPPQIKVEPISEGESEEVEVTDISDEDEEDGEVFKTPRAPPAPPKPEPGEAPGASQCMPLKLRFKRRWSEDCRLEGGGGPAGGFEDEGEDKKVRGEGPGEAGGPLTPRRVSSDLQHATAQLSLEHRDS
# How it was run: as §1
# Chain of ETV6 (P41212 whole entry): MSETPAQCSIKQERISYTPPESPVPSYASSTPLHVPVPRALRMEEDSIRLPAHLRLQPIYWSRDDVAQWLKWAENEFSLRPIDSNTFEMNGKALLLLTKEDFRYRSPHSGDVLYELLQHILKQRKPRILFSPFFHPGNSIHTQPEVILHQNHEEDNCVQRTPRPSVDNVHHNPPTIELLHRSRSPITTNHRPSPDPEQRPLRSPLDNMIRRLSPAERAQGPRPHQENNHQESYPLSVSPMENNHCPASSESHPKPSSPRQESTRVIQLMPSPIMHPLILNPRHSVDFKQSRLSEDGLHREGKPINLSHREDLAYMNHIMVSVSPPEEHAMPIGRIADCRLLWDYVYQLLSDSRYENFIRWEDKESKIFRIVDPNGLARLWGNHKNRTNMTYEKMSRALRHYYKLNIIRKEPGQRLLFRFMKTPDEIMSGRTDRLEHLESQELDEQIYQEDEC
# Chain of CRX (O43186 whole entry): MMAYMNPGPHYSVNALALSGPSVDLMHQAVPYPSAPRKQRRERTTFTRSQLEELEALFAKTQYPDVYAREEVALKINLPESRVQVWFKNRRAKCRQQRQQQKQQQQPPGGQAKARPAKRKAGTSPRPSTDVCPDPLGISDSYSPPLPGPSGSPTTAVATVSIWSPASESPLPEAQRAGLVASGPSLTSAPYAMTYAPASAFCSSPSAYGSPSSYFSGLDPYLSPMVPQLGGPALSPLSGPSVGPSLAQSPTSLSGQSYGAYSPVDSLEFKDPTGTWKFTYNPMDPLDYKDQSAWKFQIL
# Chain of ELF1 (P32519 whole entry): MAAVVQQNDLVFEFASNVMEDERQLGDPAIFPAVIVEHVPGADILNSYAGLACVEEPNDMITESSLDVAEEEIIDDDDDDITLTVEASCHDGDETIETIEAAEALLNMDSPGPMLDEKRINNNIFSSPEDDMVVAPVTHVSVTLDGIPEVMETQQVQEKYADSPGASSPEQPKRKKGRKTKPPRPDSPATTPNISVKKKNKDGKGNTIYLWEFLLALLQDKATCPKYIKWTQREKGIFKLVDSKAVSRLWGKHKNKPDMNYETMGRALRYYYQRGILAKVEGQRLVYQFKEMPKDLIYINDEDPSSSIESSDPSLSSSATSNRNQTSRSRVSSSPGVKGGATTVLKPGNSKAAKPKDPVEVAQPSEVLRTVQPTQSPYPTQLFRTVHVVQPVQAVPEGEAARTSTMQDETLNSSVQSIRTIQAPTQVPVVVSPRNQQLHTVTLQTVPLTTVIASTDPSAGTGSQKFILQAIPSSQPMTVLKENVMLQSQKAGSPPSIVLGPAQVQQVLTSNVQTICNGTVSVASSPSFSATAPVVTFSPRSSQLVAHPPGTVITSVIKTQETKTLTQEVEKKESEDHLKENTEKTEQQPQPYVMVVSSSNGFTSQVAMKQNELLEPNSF
sequence,measurement,setting,value
GTGGTT,binding signal,[1],"1.02 fold enrichment (6-mer frequency, TF over GST control)"
same,binding signal,[2],"1.01 fold enrichment (6-mer frequency, TF over GST control)"
same,binding signal,[3],"1.01 fold enrichment (6-mer frequency, TF over GST control)"
same,binding signal,[4],"1.1 fold enrichment (6-mer frequency, TF over GST control)"
GGTTAC,binding signal,[5],"1.05 fold enrichment (6-mer frequency, TF over GST control)"
same,binding signal,[6],"1.01 fold enrichment (6-mer frequency, TF over GST control)"
same,binding signal,[2],"1.04 fold enrichment (6-mer frequency, TF over GST control)"
same,binding signal,[7],"1 fold enrichment (6-mer frequency, TF over GST control)"
same,binding signal,[3],"1.05 fold enrichment (6-mer frequency, TF over GST control)"
same,binding signal,[4],"1.07 fold enrichment (6-mer frequency, TF over GST control)"
same,binding signal,[8],"1.01 fold enrichment (6-mer frequency, TF over GST control)"
same,binding signal,[9],"1.01 fold enrichment (6-mer frequency, TF over GST control)"
same,binding signal,[10],"1.02 fold enrichment (6-mer frequency, TF over GST control)"
TAAGGC,binding signal,[3],"1.02 fold enrichment (6-mer frequency, TF over GST control)"
same,binding signal,[11],"1.52 fold enrichment (6-mer frequency, TF over GST control)"
ATAGTC,binding signal,[12],"1.01 fold enrichment (6-mer frequency, TF over GST control)"
same,binding signal,[3],"1.1 fold enrichment (6-mer frequency, TF over GST control)"
same,binding signal,[13],"1.04 fold enrichment (6-mer frequency, TF over GST control)"
same,binding signal,[4],"1.07 fold enrichment (6-mer frequency, TF over GST control)"
AGTTTG,binding signal,[3],"1.06 fold enrichment (6-mer frequency, TF over GST control)"
same,binding signal,[13],"1.03 fold enrichment (6-mer frequency, TF over GST control)"
same,binding signal,[14],"1.01 fold enrichment (6-mer frequency, TF over GST control)"
